{"source": "the supplement of paper PMC12632987", "binders": {"B1": {"name": "usp_38_diff_out_5_164_604 (protein)", "chain": "AVEEALAKMKAITEELKKKFDELLAEAKKNPEKLDEYKKEVTEALNKAIDEMNEVTTAALEAAPEQADTILAAYDENVTEMLTHYQAVMDELKALEKEAA"}, "B2": {"name": "usp_38_diff_out_4_99_573 (protein)", "chain": "KKEELVEEVKRLTEEVKEIKKEAEAAKSLPLEERRATAEELRRRLDELARRMGEIYFEARDSGDEELIEAVEEEADKFVDEYLKAGTALNELESEVLEAE"}, "B3": {"name": "usp_38_diff_out_5_164_592 (protein)", "chain": "GVEKYLEELQKITDEAIKELKELLEEAKENPEKLEEYKKKATEKTNEAIDKMNEITTKALEEHPEQADTILAHYDEQVTKLLTEYNEVLKEIEELKKKKE"}, "B4": {"name": "usp_38_diff_out_5_164_586 (protein)", "chain": "TVEAAKKQMDEITEKLIKELKKLKEEAEKDPSKLDEIEKEANEKTNKAIDEMTAITTETLEANPEKADEILAHYSEQIDKMLKEYQELMDYIKKLKEEKE"}, "B5": {"name": "usp_38_diff_out_4_99_577 (protein)", "chain": "EKEKKVEEVKKIKEELKKLKEEAEAAKKLPLEERKKVAEELSKRLDELAKRLGKIYFEARDTGDKELIKAVTEEANKAVDEYLKAATALNELQSLVDEER"}, "B6": {"name": "usp_38_diff_out_4_99_572 (protein)", "chain": "EREEMVERMKELTERLKELTARAKAARALPPAERAAAAAALREELDRLAREAGEIYFRARDSGDKELIEEVGKVADEFVDAYLEAGTALNELEAEVDAAA"}, "B7": {"name": "usp_38_diff_out_5_164_584 (protein)", "chain": "EVEEAFKEMDALTEETIKKLNELLKEAKENPEKAEEYLKEATSLVNSALDKLNEITTETLEKHPEKAEEILKHYDERVTKLLTEYQKVKEEIQKIIEEAK"}, "B8": {"name": "usp_38_diff_out_5_164_589 (protein)", "chain": "GVEKYLEEIDKLTEEAIAKIKELLAEAKKNPEKLDEVEKEIKELTDKTLDEINKITTEALEKFPEKAEEILSHYDEQVTKLLTAYQAALDELAKLKKEKA"}, "B9": {"name": "usp_38_diff_out_4_99_579 (protein)", "chain": "EKEKMVERLKELTKRAERLREEAEAAFSLPLEERRELAERLREELDRLAEEAAEIYFEARDSGDEELIKAVEKEADKFVDAYLAAGTALNELEHLVLEEE"}, "B10": {"name": "usp_38_diff_out_5_164_603 (protein)", "chain": "AVEAALAEMDAIAAELKKELEKLLEEAKKNPEKLEEYKKKLTEATNAALDRLNATTTAALEAAPERADEILAHYDRVVTEMLTKYQEAKEELEKLKKEAA"}, "B11": {"name": "usp_38_diff_out_5_164_596 (protein)", "chain": "SVEEALKELTELTDKTIAEIDKLVAEAKKNPEKLDEYEKQLTETTNEAIDKMNEITTKALEANPEKADEILSHYDEQMTRLLTRYAEAKAEIEALKKALE"}, "B12": {"name": "usp_38_diff_out_5_164_593 (protein)", "chain": "GVEEYLEELEKITEEAIKKLKELLEEAKKDPSKLEEYKKKATELVNEAIDKMNEITTEALEKHPEKADEILEHYDRQVTRLLTEYQKVMDEIEKIKKELE"}, "B13": {"name": "usp_38_diff_out_5_164_587 (protein)", "chain": "MVEEYLKEMEKITEEAIKKLEELLAEAKKNPEKLDEYKKEIEKLVEKALNEINELVTKALEENPEKAEEILKKYDELVTKLLTAYQKAMKELEALKKEKA"}, "B14": {"name": "usp_38_diff_out_5_164_585 (protein)", "chain": "GVEEAKKKMTELTEETIKKLEELLKKAKENPEKAEEYLKEANKLVQEALDELNRITTETLEAHPEQAEEILAHYSEQVTKLLTKYQEVMKEIKEIIKKAK"}, "B15": {"name": "usp_38_diff_out_5_164_583 (protein)", "chain": "GVEEYLARLDAIKKETIEELDKLLEEAKKNPEKLEEYKKKITEITNKAINEMTKVTTEALEEFPEQAETILAHYSERIDELLKHYNEVMKELEKLKKELE"}, "B16": {"name": "usp_38_diff_out_5_164_602 (protein)", "chain": "SLEEYLKEMDELTKELIEELKKLVEEAKKNPEKLEEYKKKINEKTNEAIDKMNEITTKALEEFPEKAEEILKHYSEQIDKMLEAKNAAMKELDALKKAQA"}, "B17": {"name": "usp_38_diff_out_4_99_571 (protein)", "chain": "EKEKIVEEVKKLKEEAEKLLKEAKEAKKLSTEERRKKAEEIRKKLDELAKEMGKLYFEARDSGDKELIEEVNKEADEFVDAYEKAATELFELEAEVEEEE"}, "B18": {"name": "usp_38_diff_out_4_99_578 (protein)", "chain": "EKEKKVEELKKLTEKAKELKKEAEAAKTLSLEERKKKAEELRKELDKIAEEAAKIYFEARESGDKELIEAVEKEAKKFVDAYLEAGTALNELQHEVDEAE"}, "B19": {"name": "usp_38_diff_out_4_99_568 (protein)", "chain": "MKEEKVKEVKELTERAKELLEKAKEAFELSHEERKKKAEELRKELDELAKRMGAIYFEARDSGDEELIEAVTEEADEFVDAYNEAAEALNLLEHEVLEEE"}, "B20": {"name": "usp_38_diff_out_5_164_599 (protein)", "chain": "SLEEYLRRMEEIREKLIKELKELLEEAKKNPEKLEEIKKEVEKKTEEALNEMNEITTAALEAYPERAEEILRHYSEQVEKMLTEYQEVMEELEKLEKEKK"}, "B21": {"name": "usp_38_diff_out_4_99_574 (protein)", "chain": "EKEEKVKKAEEIAKKLEELLKEAKKARELSTEERRKKAEEIRKELDELAKELGKIYFEARDSGDKELIKEVEEVAKKAVDAYEKAATELFELEDEVQQEE"}, "B22": {"name": "usp_38_diff_out_4_99_580 (protein)", "chain": "EKEKKVKELKKLTEEAKKIKEEAEAAKSLPLEERKKKAEELRKRLDELAKRAAAIYFEARDSGDEELKKAVEEEADKFVDAYLEAGTALNELEHLVLEEE"}, "B23": {"name": "usp_38_diff_out_4_99_575 (protein)", "chain": "EKEEMVERVKRLTEEVRRLLEEVEAARTLSPEERRALAERASAELDRLAEEMGKIYFEARDSGDKELIKAVTEAGDEFVDAYERAGLALAELRNEVDEES"}, "B24": {"name": "usp_38_diff_out_5_164_600 (protein)", "chain": "SVEESLAEIDKITAELKEELKALLAEAKENPEKLKEYKKKMTEKMNEAIDKMNEITTKTLEAYPEQADTILAHYDRRMTEMLTAYNEAMKELEALEKELA"}, "B25": {"name": "usp_38_diff_out_4_99_570 (protein)", "chain": "KKEELVERAKELKERAEELLKEAKKARELSTEERAKKAAEIDKELDELAKEMGEIYFEARDSGDEELIEAVTEVADEFVKAYEKAATELFELQAEVQEEQ"}, "B26": {"name": "usp_38_diff_out_5_164_605 (protein)", "chain": "GVEEALERLERIREELKKELDELLEEAKKNPEKLEEYKKKVTEKVNEAIDEMNEVTTAALEAHPERADEILAHYDEVVTEMLEHYNKVMEELEKLKKEYE"}, "B27": {"name": "usp_38_diff_out_4_99_569 (protein)", "chain": "EKEKKVKEVKKIKEKIEELLKEAEEAEKLSVEERRKKAEEIRKELDELAKKLGKLYFEARDSGDKELIEAVNKEADKAVDAYKEAATKLHELEAKVQEEE"}, "B28": {"name": "usp_38_diff_out_5_164_594 (protein)", "chain": "GVDAALAEIDKITEEAIKKMEELLEKAKKNPEQLDEYKKKLTEITNEALDKINATTTAALEAHPEQADTILAHYDKQVTKMLTKYQEALDEIEKLKKEKE"}, "B29": {"name": "usp_38_diff_out_5_164_588 (protein)", "chain": "GLEEYLEEIDKITEETIEKLKKLLEEAKKNPEKLEEYEKEIEKLTEEALDKINEVVTEALEKHPEKAEEILAHYDEQVTRLLTAYQEAKKELEKLKKEKE"}, "B30": {"name": "usp_38_diff_out_4_99_566 (protein)", "chain": "MKEELVKKVKELKKKAEELKKKAEEAFKLDHEERKKVAEELEKELDEIAKEMGAIYFSARDSGDAELIKAVQKEADEFVDAYNEAATALNELRHLVLEEE"}, "B31": {"name": "usp_38_diff_out_5_164_582 (protein)", "chain": "GVEEYLAEMEAIRDETIAKLDALLAEAKENPEKLDEYKKEITDTTNEAINRMTEVTTRALEEHPEKAEEILARYSELMDELLTHYNAVMEELEKLKEELE"}, "B32": {"name": "usp_38_diff_out_4_99_565 (protein)", "chain": "EKERMVEEVRRLTERARELLERARAAFELPPEERRRTAEELARELDELARRMGAIAFAARDSGDPELIKAVNEEADEFVDAYTEAATALNELRHLVLQEE"}}}
{"target": "T1, USP38, Q8NB14", "T1 chain": "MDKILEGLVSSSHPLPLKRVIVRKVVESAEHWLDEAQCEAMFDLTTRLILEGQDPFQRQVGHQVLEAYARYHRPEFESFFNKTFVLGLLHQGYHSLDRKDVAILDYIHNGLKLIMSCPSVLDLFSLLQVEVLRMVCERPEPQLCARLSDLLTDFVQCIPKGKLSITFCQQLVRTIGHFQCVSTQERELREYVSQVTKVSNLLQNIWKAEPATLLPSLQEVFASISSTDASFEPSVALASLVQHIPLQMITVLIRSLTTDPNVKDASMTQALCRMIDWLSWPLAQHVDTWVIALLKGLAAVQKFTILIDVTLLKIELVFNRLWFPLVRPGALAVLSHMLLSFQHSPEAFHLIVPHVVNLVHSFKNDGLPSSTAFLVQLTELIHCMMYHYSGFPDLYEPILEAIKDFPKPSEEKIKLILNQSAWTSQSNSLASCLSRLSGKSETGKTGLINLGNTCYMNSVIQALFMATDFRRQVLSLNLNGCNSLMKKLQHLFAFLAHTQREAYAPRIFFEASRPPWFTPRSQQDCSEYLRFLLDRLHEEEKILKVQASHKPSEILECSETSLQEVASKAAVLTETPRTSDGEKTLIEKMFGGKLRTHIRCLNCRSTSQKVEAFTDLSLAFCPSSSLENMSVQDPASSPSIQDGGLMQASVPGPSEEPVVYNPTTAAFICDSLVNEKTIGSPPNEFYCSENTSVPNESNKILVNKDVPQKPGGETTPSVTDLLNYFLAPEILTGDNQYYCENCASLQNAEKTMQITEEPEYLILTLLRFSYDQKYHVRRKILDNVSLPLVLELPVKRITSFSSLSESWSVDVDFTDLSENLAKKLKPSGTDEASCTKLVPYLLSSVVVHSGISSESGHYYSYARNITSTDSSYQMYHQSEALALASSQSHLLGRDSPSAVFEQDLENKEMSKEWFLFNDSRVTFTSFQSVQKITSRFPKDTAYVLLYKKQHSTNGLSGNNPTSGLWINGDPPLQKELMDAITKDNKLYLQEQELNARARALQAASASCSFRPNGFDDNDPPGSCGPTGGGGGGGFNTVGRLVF", "experiment": "median log2 fold change of GCK-ALFA target abundance (FLAG IP / Myc IP barcode read proportion) (log2 ratio); each designed protein is fused to an ALFA-tag nanobody in HEK293 cells to bring the named protein to FLAG-tagged glucokinase (GCK); Myc marks an untargeted standard; higher = target protein stabilised (more abundant)", "conditions": "target protein: 3xFLAG-MCP-GCK-ALFA reporter; HEK293 landing pad (RPLP)", "method_in_brief": "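Sequencing of reverse-transcribed, amplified circular RNA barcodes from anti-FLAG and anti-Myc immunoprecipitates provided the readout for an ALFA-nanobody-fused binder library recombined into HEK293 landing-pad cells. Those cells were induced with 2 μg mL^−1 doxycycline, transfected with a plasmid expressing a FLAG-tagged target and a Myc-tagged standard, and lysed after 48 h. Target abundance is the per-binder median log2 ratio of FLAG to Myc barcode read proportions. Only barcodes at a proportion of ≥10^−7 in both replicates and binders with ≥3 barcodes per replicate were kept, with a 10^−6 pseudocount added before the two replicates were pooled.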"}
{"binder": "B1", "median log2 fold change": -0.333}
{"binder": "B2", "median log2 fold change": 0.007}
{"binder": "B3", "median log2 fold change": 0.0989}
{"binder": "B4", "median log2 fold change": -0.179}
{"binder": "B5", "median log2 fold change": -0.345}
{"binder": "B6", "median log2 fold change": 0.235}
{"binder": "B7", "median log2 fold change": -0.0565}
{"binder": "B8", "median log2 fold change": -0.351}
{"binder": "B9", "median log2 fold change": -0.154}
{"binder": "B10", "median log2 fold change": -0.21}
{"binder": "B11", "median log2 fold change": -0.12}
{"binder": "B12", "median log2 fold change": -0.211}
{"binder": "B13", "median log2 fold change": -0.281}
{"binder": "B14", "median log2 fold change": 0.00563}
{"binder": "B15", "median log2 fold change": 0.0633}
{"binder": "B16", "median log2 fold change": 0.277}
{"binder": "B17", "median log2 fold change": -0.355}
{"binder": "B18", "median log2 fold change": -0.163}
{"binder": "B19", "median log2 fold change": -0.28}
{"binder": "B20", "median log2 fold change": -0.404}
{"binder": "B21", "median log2 fold change": -0.356}
{"binder": "B22", "median log2 fold change": 0.145}
{"binder": "B23", "median log2 fold change": -0.45}
{"binder": "B24", "median log2 fold change": -0.0274}
{"binder": "B25", "median log2 fold change": -0.0709}
{"binder": "B26", "median log2 fold change": -0.0369}
{"binder": "B27", "median log2 fold change": -0.151}
{"binder": "B28", "median log2 fold change": -0.474}
{"binder": "B29", "median log2 fold change": 0.25}
{"binder": "B30", "median log2 fold change": 0.0841}
{"binder": "B31", "median log2 fold change": -0.0672}
{"binder": "B32", "median log2 fold change": 0.126}
